Shown is part of a subset that was picked to be rich in hits.
Pf apPOL inh = Pf-apPOL inhibitors, biochemical, fluorescence | AID 1794808, 2022 | inhibition, % at 10 µM | 210,000 compounds, 0.25% hits | Recombinant Pf-apPOL, molecular beacon fluorescence, 1.5 h | Plasmodium falciparum apicoplast DNA polymerase (apPOL)
mHTT CaM bind = mutant huntingtin-calmodulin interaction inhibitors – biochemical, AlphaScreen, primary screen. AID 1671202, 2021. P42858. inhibition, % at 15 µM. 190,000 compounds, 3.6% hits. AlphaScreen His-mHTT/GST-CaM binding, luminescence
Each line names hits and unclear results; the compound was inactive in the other large screens; ! = a repeat was not active. Cut-off read from the data, not from the text of the source: active = inhibition above about 50%; inactive = the rest.

O=C1/C(=C/c2ccc([N+](=O)[O-])cc2)Sc2ccccc21	Pf apPOL inh 89
COCc1nnc(NC(=O)c2ccccc2F)s1	none
Cc1ccccc1OCC(=O)N1CCCC1c1nc(-c2cccc(Cl)c2)no1 (stereo not given)	none
CCCN1CCN(C(=O)c2nc3ccccn3c2-c2ccc(F)cc2)CC1	none
CCC1CN2C=NC(N3CCN(C(=O)c4cccnc4)CC3)=CC2=N1 (stereo not given)	none
CC(C)C1C(=O)N(Cc2cn(Cc3ccco3)nn2)CCS(=O)(=O)N1Cc1ccc(-c2ccc(F)nc2)cc1 (stereo not given)	mHTT CaM bind 60
c1cc(-c2noc(-c3cccc4[nH]ccc34)n2)cc(-c2ccn[nH]2)c1	mHTT CaM bind 62
CC(=O)Nc1ccc(NC2=CC(=NS(=O)(=O)c3ccc(C)cc3)c3ccccc3C2=O)cc1	none
O=C(Nc1nc(C(=O)N2CCN(c3cccc(C(F)(F)F)c3)CC2)co1)C1CC1	none
O=C(c1cccc2[nH]ccc12)N1CCC2(CC1)NC(=O)N(Cc1ccc(Cl)cc1)C2=O	none
COc1ccc(-c2noc(C3CCN(CC(=O)Nc4c(C)cc(C)cc4C)CC3)n2)cc1	none
Cc1[nH]c2ccccc2c1CCNC(=O)/C(=C/c1ccc2c(c1)OCO2)NC(=O)c1ccccc1	mHTT CaM bind 75
N#C/C(=C\c1cc(Cl)cc(Cl)c1O)c1nc2ccccc2[nH]1	none
C=C[C@@H]1c2ccccc2N(S(=O)(=O)c2ccc(C)cc2)[C@H](c2ccc(C(F)(F)F)cc2)C1(C#N)C#N	none
Cc1nc(-c2cnccn2)[nH]c(=O)c1C	mHTT CaM bind 70.8
COc1ccc(C(=O)Nc2c3c(nn2-c2cccc(C)c2)CSC3)cc1	none
O=C(/C=C/c1ccc(-c2ccccc2[N+](=O)[O-])o1)c1ccco1	mHTT CaM bind 71
C=CCn1c(NC(=O)c2ccccc2)nc2ccccc21	mHTT CaM bind 54
C=CCN1C(=O)/C(=C/c2cc(OC)ccc2OC)SC1=Nc1ccccc1	none
O=C(Cc1ccc(Cl)cc1)N1CCc2nc3cc[nH]n3c(=O)c2C1	none
Cc1cc(C(F)(F)F)nn1CC(=O)Nc1sc2c(c1C#N)CCCCC2	none
CC(C)c1nnc(C2CCN(C(=O)c3cnc4ccccc4n3)CC2)o1	mHTT CaM bind 100
O=C(Cc1nc(-c2ccccn2)n[nH]1)NC1CCCC1	mHTT CaM bind 98.4
COCCn1cc2c3c(cccc31)CN(C(=O)c1ccccc1F)CC2	none
COc1ccc(S(=O)(=O)Nc2ccc(F)c(F)c2)cc1OC	none
O=C(c1ccco1)N1CCCC2(C1)Nc1ccccc1NC2=NCc1ccccc1 (stereo not given)	mHTT CaM bind 84
O=[N+]([O-])c1ccccc1CNc1ccc2c(c1)CCC2	mHTT CaM bind 94
CSc1nnc2c(n1)OC(c1ccc(Br)s1)Nc1ccccc1-2 (stereo not given)	mHTT CaM bind 57
Cc1cccc(CC(=O)N2CCCC2c2nc(-c3ccccc3)n[nH]2)c1 (stereo not given)	none
CC(C)Oc1cccc(C(=O)NC2CCCC2)c1	none
NC(=S)N1N=C(c2ccccc2)CC1c1ccccc1 (stereo not given)	none (no result: Pf apPOL inh)
CS(=O)(=O)Nc1ccc(Cl)c2cccnc12	mHTT CaM bind 86.0
Nc1c(Cl)cc(N2C(=O)c3ccc(Br)cc3C2=O)cc1Br	none
Cc1cc(=O)n(C(NC(=O)c2ccccc2)C(=O)c2ccccc2)cn1 (stereo not given)	none
O=C(c1ccccn1)N1CCCC2(C1)Nc1ccccc1NC2=NCc1ccccc1 (stereo not given)	none
CCOc1ccc(N2CC(C(=O)N3CCN(c4ccc([N+](=O)[O-])cc4)CC3)CC2=O)cc1 (stereo not given)	none
O=C(CN1C(=O)/C(=C/c2ccc(C(F)(F)F)cc2)Sc2ccccc21)NCc1ccccn1	none
O=C(CCc1ccccc1)Nc1ccccc1C(=O)Nc1ccc(C(=O)O)cc1	none
O=C(c1cc2cc(Cl)ccc2[nH]1)N1CCC(c2noc(-c3ccccc3)n2)CC1	mHTT CaM bind 83.4
O=C(c1ccccc1)N1N=C(C(F)(F)F)CC1(O)c1cccc([N+](=O)[O-])c1 (stereo not given)	mHTT CaM bind 53.0
CCN(CCCNC(=O)Cc1cn(C)c2ccccc12)c1ccccc1	mHTT CaM bind 53
c1cc(Nc2cccc3nccnc23)c2nccnc2c1	none
COc1ccc(C(=O)N2CCC(c3noc(-c4ccccc4)n3)CC2)cc1OC	none
O=C(c1cc(-c2ccc(F)cc2)n[nH]1)N1CCN(c2ccc(-c3ccccn3)nn2)CC1	mHTT CaM bind 100
Cc1ccc(C2=NN(C(=O)CN3CCOCC3)C(c3ccccc3)C2)cc1C (stereo not given)	mHTT CaM bind 52
CCCN1C2=C(C(=O)CCC2)C(c2ccc(O)c(Cl)c2)C2=C1CCCC2=O	none
c1cc2c(cc1C13CC4CC(CC(C4)C1)C3)c1c3n2CCNC3CCC1 (stereo not given)	mHTT CaM bind 100 (no result: Pf apPOL inh)
Cn1c(N2CCC(C(=O)Nc3ccccc3)CC2)cc(=O)n(C)c1=O	none
C=CCN(c1ccccc1)S(=O)(=O)c1cc(Br)cc2c1N(C(=O)CC)CC2	none
CCCCN1C(=O)C(C)(C(=O)N2CCN(c3cccc(C)c3C)CC2)Oc2cccnc21 (stereo not given)	none
O=C(Nc1cccc(F)c1)c1cnc(-c2ccc(F)cc2)nc1-c1ccncc1	Pf apPOL inh 64
Cc1ccccc1NS(=O)(=O)c1ccc(-c2ccccc2)cc1	mHTT CaM bind 80.3
CC1CCCN(S(=O)(=O)c2ccc(F)c(C(=O)NC3CCCC(C)C3C)c2)C1 (stereo not given)	none
CCOc1ccccc1NC(=O)c1c(NCc2cccc(OC)c2OC)sc2c1CCC2	none
CCc1nc(N2CCCCC2)c(C#N)c2c1CCCC2	none
Cc1cc(C)nc(NS(=O)(=O)c2ccc(NC(=O)C3COc4ccccc4O3)cc2)n1 (stereo not given)	none
COc1ccc(C2Oc3c(cc(Br)cc3OC)C=C2[N+](=O)[O-])cc1OC (stereo not given)	mHTT CaM bind 72
Cc1cc(C(=O)Nc2nnc(-c3cccs3)o2)no1	none
CCC(=O)NC1=NC(=O)/C(=C/c2cn(C(=O)CC)nc2-c2ccc(F)cc2)S1	none
O=[N+]([O-])c1ccc(Cc2ncccc2O)cc1	none
CC(C(=O)Nc1cc(Cl)ccc1C#N)n1nc(-c2ccc(F)cc2)ccc1=O (stereo not given)	none
CCC1=NN(C(=O)c2ccc(Br)cc2)C(O)(c2ccc(OC)cc2)C1 (stereo not given)	mHTT CaM bind 59
Cc1ccc(C(=O)N2CCC(N3CCN(C)C3=O)CC2)c(C)c1	none
CC(NC(=O)c1ccc(-c2ccnc(N3CCCC3)n2)cc1)c1cccnc1 (stereo not given)	none
COc1cc(OC)cc(C(=O)N2CCC(c3nc4cccnc4n3C)C2)c1 (stereo not given)	none
CN(C)c1ccc(CN2CCCC2c2nc(-c3cccnc3)no2)cc1 (stereo not given)	mHTT CaM bind 56
CCC(CO)NCC(O)Cn1c(C)c(C)c2ccccc21 (stereo not given)	none
CN(CC(=O)N1N=C(c2cccn2C)CC1c1ccccc1)C(=O)C1CCC1 (stereo not given)	mHTT CaM bind 55
COc1ccc(OC)c(-c2cc3ccc(OC(=O)C(C)C)cc3oc2=O)c1	none
CCc1ccccc1NC(=O)CSc1nc2nc(C)cc(C)n2n1	none
CC(C)CC1C(=O)N(Cc2cn(Cc3ccco3)nn2)CCS(=O)(=O)N1Cc1ccc(-c2cccc(N(C)C)c2)cc1 (stereo not given)	mHTT CaM bind 67.7
Cc1ccccc1Nc1nccc(C2CCCN(C(=O)c3ccoc3)C2)n1 (stereo not given)	none
N#CC(C#N)C(C#N)(C#N)C1CCC/C(=C\c2ccco2)C1=O (stereo not given)	mHTT CaM bind 99
Cc1ccc(CNC(=O)c2cnn3c4c(cnc23)CCCC4)cc1	none
CCc1ccc(C2=CC(c3ccc(SC)cc3)n3nnnc3N2)cc1 (stereo not given)	none
CC(=O)NC1=NN(C(C)=O)C2(S1)C(=O)N(C(C)=O)c1ccccc12 (stereo not given)	none
Cc1cc2n(n1)CCCN2C(=O)CCC(=O)Nc1ccc(Cl)cc1C	none
